Experimental data as given in the OligoGym collection.

What follows are sequences tested against ACTL6A (assay: pooled miR-30 sensor sort-seq; sequence = guide strand). Details: shRNA.
Also: reference of the scale not given here.

Which sensor-assay potency score (higher = more potent) does the source give for TAGTGTTCAAACATTAACTCTG here?
Its sensor-assay potency score (higher = more potent) is 0.293.

How did the sensor-assay potency score (higher = more potent) turn out when TAGTAATAAAGTCTCCAGCAAG was run?
Its sensor-assay potency score (higher = more potent) is -1.21.

For ATAGCTTGGAAACTATCCCAGT, which sensor-assay potency score (higher = more potent) is on record?
Its sensor-assay potency score (higher = more potent) is -0.733.

With TTACACATATAATTGTGCCAAG as the sequence, how does the sensor-assay potency score (higher = more potent) read?
The sensor-assay potency score (higher = more potent) was -1.42.

Which sensor-assay potency score (higher = more potent) does the source give for TAGTATTCCACGGTGCCTCTGA here?
Its sensor-assay potency score (higher = more potent) is 0.0107.

For TTTGCTCTAGTATTCCACGGTG, which sensor-assay potency score (higher = more potent) is on record?
Its sensor-assay potency score (higher = more potent) is -0.0557.

Which sensor-assay potency score (higher = more potent) does the source give for TGACTGACTCCTAACATTGTGT here?
Its sensor-assay potency score (higher = more potent) is -0.541.

TCCTTCTTCATATTCTTGCTTG was tested. Which sensor-assay potency score (higher = more potent) did it give?
Its sensor-assay potency score (higher = more potent) is -0.909.

How did the sensor-assay potency score (higher = more potent) turn out when TAATTGTGCCAAGACCTCGTAA was run?
Its sensor-assay potency score (higher = more potent) is -0.587.

How did the sensor-assay potency score (higher = more potent) turn out when TAACCTGAGGCAACTTCTCTTT was run?
The sensor-assay potency score (higher = more potent) was -0.605.

How did the sensor-assay potency score (higher = more potent) turn out when TTGAAGGACATAGCCATCGTGG was run?
The sensor-assay potency score (higher = more potent) was -0.822.

For AATAGCTTGGAAACTATCCCAG, which sensor-assay potency score (higher = more potent) is on record?
Its sensor-assay potency score (higher = more potent) is -0.568.

TTGTGTTTCCTGATAACCCCTT was tested. Which sensor-assay potency score (higher = more potent) did it give?
The sensor-assay potency score (higher = more potent) was 0.282.

For TTTATCGCCATCTATTTCCATT, which sensor-assay potency score (higher = more potent) is on record?
The sensor-assay potency score (higher = more potent) was -1.13.

TTGCTCTAGTATTCCACGGTGC was tested. Which sensor-assay potency score (higher = more potent) did it give?
Its sensor-assay potency score (higher = more potent) is -0.281.

With TTACACTGCCATAGAGACCTGG as the sequence, how does the sensor-assay potency score (higher = more potent) read?
Its sensor-assay potency score (higher = more potent) is -0.411.

TTGACATGCATTTTGTAGGTAT was tested. Which sensor-assay potency score (higher = more potent) did it give?
The sensor-assay potency score (higher = more potent) was 0.179.

With TACACTGCCATAGAGACCTGGT as the sequence, how does the sensor-assay potency score (higher = more potent) read?
The sensor-assay potency score (higher = more potent) was -0.00757.

With TTGCTTGGAAATCCACATCTGT as the sequence, how does the sensor-assay potency score (higher = more potent) read?
The sensor-assay potency score (higher = more potent) was -0.451.

With TTTTCTGAGACAGCTCTCTATT as the sequence, how does the sensor-assay potency score (higher = more potent) read?
The sensor-assay potency score (higher = more potent) was -0.807.

How did the sensor-assay potency score (higher = more potent) turn out when TTGAATCTGACACTTGAAGTAC was run?
The sensor-assay potency score (higher = more potent) was -0.0659.

Which sensor-assay potency score (higher = more potent) does the source give for TTAGTATCTATGTAGTAGGTGG here?
Its sensor-assay potency score (higher = more potent) is 0.198.

What follows are sequences tested against ACTR3B in the same assay as above. Details: shRNA.

How did the sensor-assay potency score (higher = more potent) turn out when TTACTTCATCAACAACATCTGA was run?
Its sensor-assay potency score (higher = more potent) is -0.87.

Which sensor-assay potency score (higher = more potent) does the source give for TTCATCAACAACATCTGAGATG here?
The sensor-assay potency score (higher = more potent) was -0.638.

Which sensor-assay potency score (higher = more potent) does the source give for TACTTCATCAACAACATCTGAG here?
Its sensor-assay potency score (higher = more potent) is 0.487.

With TCTATAACAAACTTCTTCTGGT as the sequence, how does the sensor-assay potency score (higher = more potent) read?
Its sensor-assay potency score (higher = more potent) is 0.599.

With TTTAAAAACCACTTGCTCCATG as the sequence, how does the sensor-assay potency score (higher = more potent) read?
Its sensor-assay potency score (higher = more potent) is -0.231.

Which sensor-assay potency score (higher = more potent) does the source give for TTGAGCTTGGTCAACTACCTTT here?
Its sensor-assay potency score (higher = more potent) is -0.378.

For TACGACATTCTTATACAGCGGG, which sensor-assay potency score (higher = more potent) is on record?
Its sensor-assay potency score (higher = more potent) is -0.141.

Which sensor-assay potency score (higher = more potent) does the source give for TATAACAAACTTCTTCTGGTTG here?
Its sensor-assay potency score (higher = more potent) is -0.5.

TACTGTTTGATCCACTTCCGGG was tested. Which sensor-assay potency score (higher = more potent) did it give?
The sensor-assay potency score (higher = more potent) was -0.539.

TTCTGCAAGATACTCTCTGTTT was tested. Which sensor-assay potency score (higher = more potent) did it give?
Its sensor-assay potency score (higher = more potent) is -0.433.

How did the sensor-assay potency score (higher = more potent) turn out when TTGATCGCATTGATACCCGTGT was run?
Its sensor-assay potency score (higher = more potent) is -0.213.

TTACATAACCTTCTGCCACTGG was tested. Which sensor-assay potency score (higher = more potent) did it give?
The sensor-assay potency score (higher = more potent) was 0.166.

These sequences were tested against ACYP1 in the same assay as above. Details: shRNA.

Which sensor-assay potency score (higher = more potent) does the source give for TAACTTATTGACTAATGCTAAT here?
Its sensor-assay potency score (higher = more potent) is -1.36.

How did the sensor-assay potency score (higher = more potent) turn out when TAGGACTTCCTCTTGTTTCAAG was run?
The sensor-assay potency score (higher = more potent) was -0.653.

For TGTGTGATTTAGGACTTCCTCT, which sensor-assay potency score (higher = more potent) is on record?
Its sensor-assay potency score (higher = more potent) is -0.445.

For TTGTGTACAGTGGTAATCCTTC, which sensor-assay potency score (higher = more potent) is on record?
Its sensor-assay potency score (higher = more potent) is -0.227.

Which sensor-assay potency score (higher = more potent) does the source give for TTTGCTTTGTCGATGTGTGATT here?
Its sensor-assay potency score (higher = more potent) is -0.219.

For ATAACTTATTGACTAATGCTAA, which sensor-assay potency score (higher = more potent) is on record?
The sensor-assay potency score (higher = more potent) was -0.709.
